The values that follow come from publication PMC9911399, “Two distinct binding modes provide the RNA-binding protein RbFox with extraordinary sequence specificity”.

Numbering of substitutions follows the chain as printed; changes in the protein carry UniProt numbers. In all, about 16,000 sequences were measured (“ka relative to ugcaugu”: median about 0.096, highest 2% from about 0.35 on). Only a selection was taken, and the highest values are over-represented in it overall.

The chains are these.
T1: RBFOX1 RRM RbFoxmut (Fox-RRM*) (Homo sapiens, UniProt Q9NWB1 109-208, R118D;E147R;N151S;E152T)
T1 sequence: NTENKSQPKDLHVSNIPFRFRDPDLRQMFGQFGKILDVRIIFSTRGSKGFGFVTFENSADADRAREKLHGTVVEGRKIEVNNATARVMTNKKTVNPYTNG

B1: UAUUAUG (DNA:RNA)
RNA: GGGAGACCGGAAUUCAGAUUGUCCUAUUAUGUUAAAUCCCGUCGUAGCCACCA
DNA 1: CAATCTGAATTCCGGTCTCCC
DNA 2: TGGTGGCTACGACGGGATT
B2: UAAGUUC (DNA:RNA)
RNA: B1 RNA with U27A, U28G, A29U, G31C
DNA 1: CAATCTGAATTCCGGTCTCCC
DNA 2: TGGTGGCTACGACGGGATT
B3: GGAUAGG (DNA:RNA)
RNA: B1 RNA with U25G, A26G, U27A, U30G
DNA 1: CAATCTGAATTCCGGTCTCCC
DNA 2: TGGTGGCTACGACGGGATT
B4: UUGUAUU (DNA:RNA)
RNA: B1 RNA with A26U, U27G, G31U
DNA 1: CAATCTGAATTCCGGTCTCCC
DNA 2: TGGTGGCTACGACGGGATT
B5: CCCGAGU (DNA:RNA)
RNA: B1 RNA with U25C, A26C, U27C, U28G, U30G, G31U
DNA 1: CAATCTGAATTCCGGTCTCCC
DNA 2: TGGTGGCTACGACGGGATT
B6: UCGCGCA (DNA:RNA)
RNA: B1 RNA with A26C, U27G, U28C, A29G, U30C, G31A
DNA 1: CAATCTGAATTCCGGTCTCCC
DNA 2: TGGTGGCTACGACGGGATT
B7: UCGCAUA (DNA:RNA)
RNA: B1 RNA with A26C, U27G, U28C, G31A
DNA 1: CAATCTGAATTCCGGTCTCCC
DNA 2: TGGTGGCTACGACGGGATT
B8: UCAGAUC (DNA:RNA)
RNA: B1 RNA with A26C, U27A, U28G, G31C
DNA 1: CAATCTGAATTCCGGTCTCCC
DNA 2: TGGTGGCTACGACGGGATT
B9: UCGCAUG (DNA:RNA)
RNA: B1 RNA with A26C, U27G, U28C
DNA 1: CAATCTGAATTCCGGTCTCCC
DNA 2: TGGTGGCTACGACGGGATT
B10: UCGCAGA (DNA:RNA)
RNA: B1 RNA with A26C, U27G, U28C, U30G, G31A
DNA 1: CAATCTGAATTCCGGTCTCCC
DNA 2: TGGTGGCTACGACGGGATT
B11: UCGCAUC (DNA:RNA)
RNA: B1 RNA with A26C, U27G, U28C, G31C
DNA 1: CAATCTGAATTCCGGTCTCCC
DNA 2: TGGTGGCTACGACGGGATT
B12: UGAACAA (DNA:RNA)
RNA: B1 RNA with A26G, U27A, U28A, A29C, U30A, G31A
DNA 1: CAATCTGAATTCCGGTCTCCC
DNA 2: TGGTGGCTACGACGGGATT
B13: AUUUACA (DNA:RNA)
RNA: B1 RNA with U25A, A26U, U30C, G31A
DNA 1: CAATCTGAATTCCGGTCTCCC
DNA 2: TGGTGGCTACGACGGGATT
B14: UGAUGCG (DNA:RNA)
RNA: B1 RNA with A26G, U27A, A29G, U30C
DNA 1: CAATCTGAATTCCGGTCTCCC
DNA 2: TGGTGGCTACGACGGGATT
B15: UUGUGGU (DNA:RNA)
RNA: B1 RNA with A26U, U27G, A29G, U30G, G31U
DNA 1: CAATCTGAATTCCGGTCTCCC
DNA 2: TGGTGGCTACGACGGGATT
B16: ACACGAA (DNA:RNA)
RNA: GGGAGACCGGAAUUCAGAUUGUCCACACGAAUUAAAUCCCGUCGUAGCCACCA
DNA 1: CAATCTGAATTCCGGTCTCCC
DNA 2: TGGTGGCTACGACGGGATT
B17: GCGUAAC (DNA:RNA)
RNA: B16 RNA with A25G, A27G, C28U, G29A, A31C
DNA 1: CAATCTGAATTCCGGTCTCCC
DNA 2: TGGTGGCTACGACGGGATT
B18: GGACGCA (DNA:RNA)
RNA: B16 RNA with A25G, C26G, A30C
DNA 1: CAATCTGAATTCCGGTCTCCC
DNA 2: TGGTGGCTACGACGGGATT
B19: UUAGUGG (DNA:RNA)
RNA: B1 RNA with A26U, U27A, U28G, A29U, U30G
DNA 1: CAATCTGAATTCCGGTCTCCC
DNA 2: TGGTGGCTACGACGGGATT
B20: GCCAUGC (DNA:RNA)
RNA: B16 RNA with A25G, A27C, C28A, G29U, A30G, A31C
DNA 1: CAATCTGAATTCCGGTCTCCC
DNA 2: TGGTGGCTACGACGGGATT
B21: ACAUGCU (DNA:RNA)
RNA: B16 RNA with C28U, A30C, A31U
DNA 1: CAATCTGAATTCCGGTCTCCC
DNA 2: TGGTGGCTACGACGGGATT
B22: GUCAUGC (DNA:RNA)
RNA: GGGAGACCGGAAUUCAGAUUGUCCGUCAUGCUUAAAUCCCGUCGUAGCCACCA
DNA 1: CAATCTGAATTCCGGTCTCCC
DNA 2: TGGTGGCTACGACGGGATT
B23: GGCAUGC (DNA:RNA)
RNA: B22 RNA with U26G
DNA 1: CAATCTGAATTCCGGTCTCCC
DNA 2: TGGTGGCTACGACGGGATT
B24: GCAUGCU (DNA:RNA)
RNA: B16 RNA with A25G, C28U, A30C, A31U
DNA 1: CAATCTGAATTCCGGTCTCCC
DNA 2: TGGTGGCTACGACGGGATT
B25: GACAUGC (DNA:RNA)
RNA: B22 RNA with U26A
DNA 1: CAATCTGAATTCCGGTCTCCC
DNA 2: TGGTGGCTACGACGGGATT
B26: GUCCGCU (DNA:RNA)
RNA: B22 RNA with A28C, U29G, G30C, C31U
DNA 1: CAATCTGAATTCCGGTCTCCC
DNA 2: TGGTGGCTACGACGGGATT
B27: CGCAUGC (DNA:RNA)
RNA: B22 RNA with G25C, U26G
DNA 1: CAATCTGAATTCCGGTCTCCC
DNA 2: TGGTGGCTACGACGGGATT
B28: GCAUUGC (DNA:RNA)
RNA: B22 RNA with U26C, C27A, A28U
DNA 1: CAATCTGAATTCCGGTCTCCC
DNA 2: TGGTGGCTACGACGGGATT

The target in the experiment is T1, RBFOX1 RRM RbFoxmut (Fox-RRM*). Nature of the experiment: EMSA; HiTS-Eq, 1 nM pool, 10 min; buffer printed only for the single-RNA assays: 10 mM Tris pH 7.5, 150 mM NaCl, 3.4 mM EDTA, 0.001% NP-40, 30 C. The following applies: tags: His6 N-terminal (pET28a); label: 5' 32P. In outline:
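Purified RbFox RRM, wild type or mutant, was incubated for 10 min in 50 µL with 1 nM of a 5′-radiolabelled RNA pool carrying 7 randomized nucleotides, whose flanks were annealed to DNA oligonucleotides, over a series of increasing protein concentrations. Unbound RNA was resolved on 8% native PAGE, cut out, reverse-transcribed, barcoded by PCR and sequenced on an Illumina HiSeq 2500. Relative association constants were derived from changes in read counts for each RNA species versus the control reaction and normalised to the cognate motif.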
In general terms: A gel shift assay detects complexes by their altered migration in electrophoresis.
Consider B1, for which the binding signal is 0.158 KA relative to UGCAUGU.
With B2, the binding signal is 0.0634 KA relative to UGCAUGU.
With B3 the figure was 0.0913 KA relative to UGCAUGU; with B4, 0.171 KA relative to UGCAUGU.
As for B5, the binding signal is 0.094 KA relative to UGCAUGU.
The same measure for B6: 0.104 KA relative to UGCAUGU.
Consider B7, for which the binding signal was 0.125 KA relative to UGCAUGU.
The same measure for B8: 0.0785 KA relative to UGCAUGU; for B9: 1.06 KA relative to UGCAUGU; for B10: 0.0842 KA relative to UGCAUGU.
As for B11, the binding signal is 0.597 KA relative to UGCAUGU.
With B12 the figure was 0.047 KA relative to UGCAUGU; with B13, 0.119 KA relative to UGCAUGU; with B14, 0.141 KA relative to UGCAUGU.
Consider B15, for which the binding signal was 0.164 KA relative to UGCAUGU.
With B16 the figure was 0.0925 KA relative to UGCAUGU.
The same measure for B17: 0.0833 KA relative to UGCAUGU; for B18: 0.12 KA relative to UGCAUGU.
With B19 the figure was 0.0929 KA relative to UGCAUGU; with B20, 0.109 KA relative to UGCAUGU.
For the molecule B21, the binding signal is 0.102 KA relative to UGCAUGU.
In the case of B22, the binding signal was 0.19 KA relative to UGCAUGU.
With B23 the figure was 0.739 KA relative to UGCAUGU; with B24, 0.736 KA relative to UGCAUGU; with B25, 0.0819 KA relative to UGCAUGU.
Regarding B26, the binding signal is 0.11 KA relative to UGCAUGU.
The same measure for B27: 0.951 KA relative to UGCAUGU; for B28: 0.134 KA relative to UGCAUGU.
